The other results are listed elsewhere or left out. The hit rate among all sequences tested is not known here.
Biological target: furin, P09958
Experiment: furin cleavage Z-score vs untreated control; higher = more cleavage, active = 3.5 or more, inactive = 1 or less, 8 variable residues between constant flanks
Summary of the method: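 Reactions of 0.01 ml ran for 7.5, 15 or 30 min in 50 mM HEPES pH 7.5 with CaCl2 and NaCl, at 1:10 enzyme:substrate. In them, purified furin acted on bead-held 8-mer peptides fused to a cDNA oligonucleotide. The cleavage Z-score was obtained by lowess-adjusting log sequencing counts of released DNA against furin-free reactions and scaling by median absolute deviation.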

furin, P09958, sequence (P09958 whole entry): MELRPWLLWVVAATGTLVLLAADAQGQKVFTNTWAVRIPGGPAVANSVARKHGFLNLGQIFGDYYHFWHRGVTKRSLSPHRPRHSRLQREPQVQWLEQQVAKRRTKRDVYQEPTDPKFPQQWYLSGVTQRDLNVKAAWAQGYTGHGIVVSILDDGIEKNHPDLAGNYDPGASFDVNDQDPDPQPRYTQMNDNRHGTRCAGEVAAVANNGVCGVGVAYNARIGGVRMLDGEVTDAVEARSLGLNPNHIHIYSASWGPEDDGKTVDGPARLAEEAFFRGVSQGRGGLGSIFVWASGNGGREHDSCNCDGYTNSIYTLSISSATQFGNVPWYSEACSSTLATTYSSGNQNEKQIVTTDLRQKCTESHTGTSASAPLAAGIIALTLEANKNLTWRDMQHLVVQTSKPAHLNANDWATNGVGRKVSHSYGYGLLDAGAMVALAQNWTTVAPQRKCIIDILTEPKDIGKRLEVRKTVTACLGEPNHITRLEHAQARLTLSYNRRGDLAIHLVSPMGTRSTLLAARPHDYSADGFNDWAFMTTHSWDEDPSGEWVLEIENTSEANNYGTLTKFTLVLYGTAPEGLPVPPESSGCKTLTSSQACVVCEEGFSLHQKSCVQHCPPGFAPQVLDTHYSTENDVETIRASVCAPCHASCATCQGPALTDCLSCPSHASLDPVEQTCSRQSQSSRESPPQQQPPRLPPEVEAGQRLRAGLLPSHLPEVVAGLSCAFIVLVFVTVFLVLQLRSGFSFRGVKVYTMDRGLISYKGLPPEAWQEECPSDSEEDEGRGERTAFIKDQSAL

Sequence | furin cleavage Z-score (7.5 min) | furin cleavage Z-score (15 min) | furin cleavage Z-score (30 min)
CAEVQTSTWVAGNASASA [HC2202] | 0.816 (inactive) | 1.29 | 1.14
CARRRRPERGAGNASASA [FS-495] | 1.03 | 0.676 (inactive) | 1.87
CARRPRFKDIAGNASASA [FS-3058] | 0.143 (inactive) | -0.201 (inactive) | 0.618 (inactive)
CARRPRPRREAGNASASA [FS-1480] | 8.98 (active) | 9.92 (active) | 8.21 (active)
CARRRRPRREAGNASASA [FS-1404] | 7.83 (active) | 8.28 (active) | 6.14 (active)
CADPLRPRREAGNASASA [FS-122] | 5.53 (active) | 5.14 (active) | 4.87 (active)
CADPLVAEEDAGNASASA [HC1289] | -0.0204 (inactive) | -0.956 (inactive) | -0.261 (inactive)
CARRRRPERVAGNASASA [FS-3064] | 0.335 (inactive) | 0.809 (inactive) | 1.19
CALVAFKIMSAGNASASA [HC1092] | -0.725 (inactive) | -0.454 (inactive) | -0.368 (inactive)
CASSSRRRRSAGNASASA [FS-1286] | 9.8 (active) | 8.59 (active) | 7.58 (active)
CAKHSRRRRSAGNASASA [FS-174] | 10.9 (active) | 10.7 (active) | 6.68 (active)
CASSSRRSRSAGNASASA [FS-1615] | 7.43 (active) | 8.67 (active) | 6.73 (active)
CASSREKRRSAGNASASA [FS-1285] | 0.453 (inactive) | 0.575 (inactive) | 2.39
CAAPSRRSRSAGNASASA [FS-216] | 9.21 (active) | 8.84 (active) | 7.91 (active)
